PubChem BioAssay
Active and inactive are the calls of the source.

Assays:
[1] = E. coli DRC41 culture turbidity changes, primary screen, E. coli filamentation inducer project, strain DRC41, OD650, 48 h (AID 1152);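 note: E. coli MC1000 strain DRC41 lacking acrAB efflux pump and sulA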; details: E. coli DRC41 (acrAB sulA), higher = more signal, called active from +8 up or from −8 down
[2] = small-molecule binders of probe aLefty1, primary screen, biochemical, small-molecule microarray, 635/667 nm fluorescence (AID 1153); details: higher = more signal;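 note: score merges spot fluorescence with signal-to-noise ratio from the scanned slide images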
[3] = PSAC antagonists in infected red cells, primary screen, cell-based, P. falciparum Indochina, OD700, 1 h (AID 1154); details: P. falciparum Indochina infected RBC osmotic lysis, higher = more signal, called active from +8 up or from −8 down
[4] = PSAC antagonists in infected red cells, primary screen, cell-based, P. falciparum Indochina, OD700, 2 h (AID 1155);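 note: lysis reports solute entry through the parasite surface anion channel PSAC; channel blockers reduce lysis of infected cells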; details: P. falciparum Indochina infected erythrocytes, osmotic lysis OD700; higher = more signal, called active from +8 up or from −8 down
[5] = osmotic lysis modulators in infected erythrocytes, primary screen, PSAC antagonist project, cell-based, P. falciparum Indochina, OD700, 3 h (AID 1156); details: higher = more signal, called active from +8 up or from −8 down
[6] = PSAC antagonists in infected red cells, primary screen, cell-based, P. falciparum Indochina, OD700, 18 h (AID 1157); details: P. falciparum Indochina infected erythrocytes, osmotic lysis OD700, 18 h; higher = more signal, called active from +8 up or from −8 down
[7] = modulators of S6 phosphorylation in cells, primary screen, cell-based, A549, cytoblot, luminescence, serum-stimulated (AID 1158); details: A549 phospho-S6 cytoblot, 5 h, higher = more signal;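 note: serum-stimulated A549 lung adenocarcinoma cells; signal is phosphorylated S6 detected by cytoblot immunostaining with HRP secondary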
[8] = target: NADPH oxidase 2 (Homo sapiens) (UniProt P04839); experiment: NOX2-dependent H2O2 signal modulators, primary screen, NOX inhibitor project, cell-based, HEK293-NOX2, PMA-stimulated, Amplex Red fluorescence (AID 1159); details: 45 min, higher = more signal, called active from +8 up or from −8 down; note: test concentration not given here
[9] = target: NADPH oxidase 4 (Homo sapiens) (UniProt Q9NPH5); experiment: NOX4-dependent H2O2 signal modulators, primary screen, NOX inhibitor project, cell-based, HEK293-NOX4, tetracycline-induced, Amplex Red fluorescence (AID 1160); details: 45 min, higher = more signal, called active from +8 up or from −8 down
[10] = target: NADPH oxidase 5 (Homo sapiens) (UniProt Q96PH1); experiment: NOX5-dependent H2O2 signal modulators, primary screen, NOX inhibitor project, cell-based, HEK293-NOX5, Amplex Red fluorescence (AID 1161); details: HEK293-NOX5, ionomycin, 45 min, higher = more signal
[11] = A549 cell viability effects, profiling panel, calcein-AM fluorescence, 48 h, basal (AID 1162); details: higher = more signal; note: test concentration not given here
[12] = adipocyte viability effects, profiling panel, cell-based, 3T3-L1 adipocytes, calcein-AM fluorescence, 48 h, basal (AID 1163); details: 3T3-L1 adipocytes viability, higher = more signal; note: test concentration not given here
[13] = HepG2 cell viability effects, profiling panel, calcein-AM fluorescence, 48 h, basal (AID 1164); details: higher = more signal; note: test concentration not given here
[14] = MM1S cell viability effects, profiling panel, calcein-AM fluorescence, 48 h, basal (AID 1165); details: higher = more signal;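 note: viability of MM1S multiple myeloma cells under basal unstimulated conditions; test concentration not given here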
[15] = basal RPMI8226 viability, no added stimulus, profiling panel, cell-based, calcein-AM fluorescence, 48 h, PK04 Diversity Set (AID 1166); details: RPMI8226 myeloma viability, higher = more signal;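 note: cells grown under basal conditions without added stimulus; test concentration not given here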
[16] = basal HepG2 mitochondrial membrane potential changes, profiling panel, cell-based, JC-1 fluorescence, 24 h, 100 nL compound (AID 1167); details: higher = more signal; note: test concentration not given here
[17] = basal 3T3-L1 adipocyte mitochondrial potential changes, profiling panel, cell-based, JC-1 fluorescence, 3T3-L1 adipocytes, 24 h, 100 nL compound (AID 1168); details: JC-1 mitochondrial fluorescence, higher = more signal, called active from +8 up or from −8 down; note: test concentration not given here
[18] = basal RPMI8226 mitochondrial membrane potential changes, profiling panel, cell-based, JC-1 fluorescence, 24 h, 100 nL compound (AID 1169); details: RPMI8226 myeloma, JC-1 mitochondrial potential fluorescence, higher = more signal; note: test concentration not given here
[19] = basal MM1S mitochondrial membrane potential changes, profiling panel, cell-based, JC-1 fluorescence, 24 h, 100 nL compound (AID 1170); details: higher = more signal; note: test concentration not given here
[20] = A549 lung cancer cell viability effects, profiling panel, resazurin fluorescence, 24 h, PK04 Diversity Set (AID 1171); details: higher = more signal, called active from +8 up or from −8 down; note: test concentration not given here

NADPH oxidase 5 (Homo sapiens), sequence (Q96PH1 whole entry, looked up): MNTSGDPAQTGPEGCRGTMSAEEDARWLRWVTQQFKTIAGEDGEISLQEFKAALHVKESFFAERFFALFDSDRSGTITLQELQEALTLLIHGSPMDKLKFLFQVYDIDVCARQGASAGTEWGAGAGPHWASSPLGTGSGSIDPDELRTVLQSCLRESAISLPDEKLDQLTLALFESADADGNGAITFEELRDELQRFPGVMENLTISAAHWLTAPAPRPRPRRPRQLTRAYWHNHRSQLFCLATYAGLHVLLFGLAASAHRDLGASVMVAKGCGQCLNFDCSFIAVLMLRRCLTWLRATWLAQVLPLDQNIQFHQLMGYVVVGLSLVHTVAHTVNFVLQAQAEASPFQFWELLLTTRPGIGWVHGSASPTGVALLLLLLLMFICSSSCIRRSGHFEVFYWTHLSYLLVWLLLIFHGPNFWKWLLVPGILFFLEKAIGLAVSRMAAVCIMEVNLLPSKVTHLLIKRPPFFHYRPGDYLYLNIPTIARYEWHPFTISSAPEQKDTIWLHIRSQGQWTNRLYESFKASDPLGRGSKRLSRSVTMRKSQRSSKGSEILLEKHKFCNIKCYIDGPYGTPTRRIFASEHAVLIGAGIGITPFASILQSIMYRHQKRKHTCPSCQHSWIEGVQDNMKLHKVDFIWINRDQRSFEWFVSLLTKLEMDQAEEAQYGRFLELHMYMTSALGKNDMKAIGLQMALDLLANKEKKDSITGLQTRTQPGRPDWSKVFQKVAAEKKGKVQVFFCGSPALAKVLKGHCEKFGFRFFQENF
NADPH oxidase 2 (Homo sapiens), sequence (P04839 whole entry, looked up): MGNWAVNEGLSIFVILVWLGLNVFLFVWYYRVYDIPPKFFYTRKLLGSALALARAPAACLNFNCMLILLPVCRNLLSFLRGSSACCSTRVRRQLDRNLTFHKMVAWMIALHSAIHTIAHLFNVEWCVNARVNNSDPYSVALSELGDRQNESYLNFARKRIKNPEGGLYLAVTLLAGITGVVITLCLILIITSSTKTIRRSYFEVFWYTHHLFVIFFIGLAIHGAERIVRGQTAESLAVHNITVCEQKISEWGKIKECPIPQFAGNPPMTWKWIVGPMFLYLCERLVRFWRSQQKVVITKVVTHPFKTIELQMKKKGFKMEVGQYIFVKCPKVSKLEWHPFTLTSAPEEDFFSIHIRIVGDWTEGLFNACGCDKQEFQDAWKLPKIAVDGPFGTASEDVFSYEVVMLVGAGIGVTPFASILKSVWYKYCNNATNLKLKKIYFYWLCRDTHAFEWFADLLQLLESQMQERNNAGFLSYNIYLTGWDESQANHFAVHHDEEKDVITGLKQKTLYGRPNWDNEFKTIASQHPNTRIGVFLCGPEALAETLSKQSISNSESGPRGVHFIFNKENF
NADPH oxidase 4 (Homo sapiens), sequence (Q9NPH5 whole entry, looked up): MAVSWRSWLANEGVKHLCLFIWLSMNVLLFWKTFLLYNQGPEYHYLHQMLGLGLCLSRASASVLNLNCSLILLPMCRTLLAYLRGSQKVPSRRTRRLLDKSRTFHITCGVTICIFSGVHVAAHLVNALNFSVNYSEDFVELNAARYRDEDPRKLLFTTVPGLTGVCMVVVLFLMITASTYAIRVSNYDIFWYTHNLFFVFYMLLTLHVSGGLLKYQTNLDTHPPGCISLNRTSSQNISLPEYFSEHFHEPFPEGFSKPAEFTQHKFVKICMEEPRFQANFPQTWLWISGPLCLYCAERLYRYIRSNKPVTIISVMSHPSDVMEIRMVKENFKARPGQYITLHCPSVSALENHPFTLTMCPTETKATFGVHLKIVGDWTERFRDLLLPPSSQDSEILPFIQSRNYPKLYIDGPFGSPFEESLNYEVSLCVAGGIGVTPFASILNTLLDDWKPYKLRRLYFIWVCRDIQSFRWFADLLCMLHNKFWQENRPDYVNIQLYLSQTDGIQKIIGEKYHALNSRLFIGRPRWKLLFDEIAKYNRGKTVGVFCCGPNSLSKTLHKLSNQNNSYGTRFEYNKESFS

Row | SMILES | z-score [1] | composite z-score [2] | z-score [3] | z-score [4] | z-score [5] | z-score [6] | z-score [7] | z-score [8] | z-score [9] | z-score [10] | z-score [11] | z-score [12] | z-score [13] | z-score [14] | z-score [15] | z-score [16] | z-score [17] | z-score [18] | z-score [19] | z-score [20]
1 | COc1ccc(C#Cc2ccc3c(c2)[C@]2(C(=O)N3)[C@H](c3ccc(OCCO)cc3)N3[C@H](c4ccccc4)[C@H](c4ccccc4)OC(=O)[C@H]3[C@@H]2C(=O)O)cc1 | 2.24 (inactive) | 1.4 | -1.39 (inactive) | -2.59 (inactive) | -6.7 (inactive) | -2.58 (inactive) | 1.6 | -0.922 (inactive) | -1.55 (inactive) | -2.5 | 0.325 | 1.33 | 0.712 | -3.1 | -4.59 | -4 | -4.96 (inactive) | -1.19 | -1.99 | 0.721 (inactive)
2 | COC(=O)C1(CC(C)C)C=C2C(=C(C(C)C)C(=O)C2C)CN1 (stereo not given) | -1.85 (inactive) | 0.302 | 1.06 (inactive) | -0.385 (inactive) | 1.07 (inactive) | 0.274 (inactive) | -0.38 | 0.377 (inactive) | -1.05 (inactive) | -2.44 | -1.49 | -0.404 | -1.43 | 0.0112 | -1.31 | -1.31 | -1.46 (inactive) | 0.105 | -0.919 | -0.697 (inactive)
3 | O=C1C2C=CC(C(O)C(c3ccccc3)c3ccccc3)N(Nc3ccccc3)C2C(=O)N1c1ccccc1 (stereo not given) | -0.606 (inactive) | 0.591 | 1.85 (inactive) | 1.71 (inactive) | 0.331 (inactive) | 1.41 (inactive) | -1.25 | -1.72 (inactive) | -4.94 (inactive) | -2.54 | 0.758 | -0.835 | 1.82 | 0.032 | -0.213 | -0.335 | -1.64 (inactive) | -0.305 | -0.401 | -0.876 (inactive)
4 | CCC(CC)C(O)C1C=CC2C(=O)N(C)C(=O)C2N1N1CCCCC1 (stereo not given) | -1.65 (inactive) | 0.361 | 1.41 (inactive) | 0.787 (inactive) | 0.156 (inactive) | 0.729 (inactive) | -1.17 | -0.893 (inactive) | -1.17 (inactive) | -1.35 | -0.0236 | -0.505 | -0.502 | -0.651 | -0.521 | -1.34 | -0.115 (inactive) | 0.153 | -0.557 | 0.0051 (inactive)
5 | CC(=O)NCCCC[C@@H]1NC(=O)[C@H]2C[C@@H](C(=O)NCCCCCC[N+](C)(C)C)[C@@H](c3ccc(O)cc3)N2C1=O | 0.371 (inactive) | 0.0262 | 1.94 (inactive) | 0.369 (inactive) | 0.469 (inactive) | 0.0802 (inactive) | -0.054 | 0.834 (inactive) | 0.288 (inactive) | -0.454 | -0.74 | 0.234 | -1.22 | -0.0244 | 0.512 | -0.896 | 0.217 (inactive) | 0.0883 | -0.251 | 0.615 (inactive)
6 | COCCOC(=O)N1C(=O)[C@@]2(c3cc(C#Cc4ccc(OC)cc4)ccc31)[C@H](C(=O)Nc1nc3ccccc3s1)[C@H]1C(=O)O[C@H](c3ccccc3)[C@H](c3ccccc3)N1[C@@H]2c1ccccc1OCCO | 2.47 (inactive) | -0.295 | 8.82 (active) | 0.873 (inactive) | 0.953 (inactive) | 0.514 (inactive) | 0.486 | 1.13 (inactive) | 0.337 (inactive) | 1.45 | -0.49 | 1.31 | 0.195 | -1.35 | -0.213 | -2.46 | 3.66 (inactive) | -0.678 | -0.881 | 0.027 (inactive)
7 | C=CCNC(=O)[C@H]1[C@@H]2C(=O)O[C@@H](c3ccccc3)[C@@H](c3ccccc3)N2[C@@H](c2ccc(O)cc2)[C@]12C(=O)Nc1ccc(C#CC3=CCCCC3)cc12 | -0.164 (inactive) | 0.802 | 1.54 (inactive) | 1.23 (inactive) | -0.355 (inactive) | 1.1 (inactive) | -0.101 | 1.18 (inactive) | 0.676 (inactive) | 1.61 | -0.931 | -0.826 | -0.66 | -3.3 | -4.46 | -0.341 | 0.523 (inactive) | -1.14 | -1.79 | -1.63 (inactive)
8 | C=CC[C@]1(C(=O)NCCCOC)N=C(c2ccc(OCCCO)cc2)O[C@H]1c1ccccc1 | 0.898 (inactive) | -0.0172 | 12.3 (active) | 0.912 (inactive) | 0.932 (inactive) | 0.643 (inactive) | 0.727 | -2.35 (inactive) | -0.164 (inactive) | -0.87 | 0.0753 | 0.301 | -1.1 | -0.464 | 0.511 | 0.238 | 0.171 (inactive) | -0.446 | -0.607 | 1.32 (inactive)
